# Experimental data published in PubChem BioAssay (NCATS).
# “And” between values parts separate entries of the source, which are not always exact repeats. Equal entries are not always repeated. A number with no mark means an inactive call. Inconclusive results are not listed. Entries that show only a call come without a potency. The source made the active and inactive calls. The call rests on the fitted dose curve; in most records, active means well fitted curve in the direction sought with a large enough effect; inconclusive means small, poorly fitted or top-dose-only effect, or another doubt; inactive means no such curve, though single readings can be large; an effect the other way counts as inactive or inconclusive.
# Experiments:
# [1] = tested on: Zika virus NS2B-NS3 protease (linked construct); assay: Primary screen NINDS Rhodamine qHTS for Zika virus inhibitors (AID 1347160); further: nearly all actives have a fitted effect of over 55% in size
# Outline: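 Percent inhibition, normalized to uninhibited and enzyme-free controls, is fitted to a 4-parameter Hill equation. Fluorescence change comes from a 15-min cleavage of 1.5 microM bis-peptide Rhodamine110 substrate by 25 nM linked NS2B-NS3 at room temperature.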
# [2] = Primary qHTS for inhibitors of nuclear receptor binding SET domain protein 2 (NSD2) in an isogenic RCH-ACV NSD2 p.E1099K mutant (9B) (AID 1645876); further: nearly all actives have a fitted effect of over 70% in size; further: potency means the concentration at half of the fitted maximal effect
# [3] = Primary qHTS for inhibitors of nuclear receptor binding SET domain protein 2 (NSD2) in an RCH-ACV wild type WT cells (2C) (AID 1645877); further: nearly all actives have a fitted effect of over 70% in size; further: potency means the concentration at half of the fitted maximal effect
# [4] = molecular target: Glutathione peroxidase 1 (Homo sapiens) (UniProt P07203); assay: Primary qHTS Assay for Inhibitors of Recombinant Selenoprotein Glutathione Peroxidase 1 (GPX1) (AID 1845191); further: nearly all actives have a fitted effect of over 65% in size
# Outline: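 10 nM GPX1 + cpd, 30 min RT; start w/ 1 mM GSH, 0.5 mM cumene hydroperoxide, 0.5 mM NADPH, 100 nM GR, 0.01% BSA; buffer 50 mM Tris-HCl pH 7.5, 2 mM EDTA, 150 mM NaCl; Fl 340/450, 0 & 15 min.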
# [5] = molecular target: Phospholipid hydroperoxide glutathione peroxidase GPX4 (Homo sapiens) (UniProt P36969); assay: Primary qHTS Assay for Inhibitors of Recombinant Selenoprotein Glutathione Peroxidase 4 (GPX4) (AID 1845192); further: nearly all actives have a fitted effect of over 65% in size
# Outline: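 NADPH consumption, followed by fluorescence at 340/450 nm between 0 and 15 min, reports GPX4 activity via coupled glutathione reductase (100 nM). Enzyme 200 nM was pre-exposed to compound 30 min; 0.5 mM cumene hydroperoxide and 1 mM GSH served as substrates.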
# [6] = molecular target: Luciferin 4-monooxygenase (Photinus pyralis) (UniProt P08659); assay: Primary firefly luciferase (FLuc) qHTS assay for identification of artifact compounds. (AID 1845220); details: outcome: dose series up to 54.1 µM unless noted; further: nearly all actives have a fitted effect of over 60% in size
# Outline: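 Compounds sat 15 min at room temperature with 10 uM luciferin and 10 uM ATP (pH 7.6 Tris acetate). Firefly luciferase (10 nM final) was then added, and luminescence was read 5 min later. Data normalized to no-enzyme and DMSO controls were Hill-fitted.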
# [7] = Primary fluorescence-based thiol-reactive (MSTI) qHTS assay for identification of artifact compounds. (AID 1845221); further: nearly all actives have a fitted effect of over 65% in size; further: potency means the concentration at half of the fitted maximal effect
# Outline: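 qHTS titration of compound; 4 uM MSTI, PBS pH 7.4, 2% DMSO; 1 h RT, dark; fluorescence 525/598 nm; normalized to Acetyl-MSTI and MSTI; 4-parameter Hill fit.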
# [8] = tested on: Nanoluciferase (engineered Oplophorus gracilirostris luciferase); assay: Primary Nanoluciferase (NLuc) qHTS assay for identification of artifact compounds. (AID 1845222)
# Outline: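 Luminescence from secreted NLuc (filtered, 1:55-diluted S16 cell medium) read 5 min after Nano-Glo substrate; compounds preincubated 15 min, RT. Hill fits of inhibition normalized to DMSO and no-enzyme.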
# [9] = tested on: CRL-7250; assay: Cytotoxic Profiling of Annotated Libraries Using Quantitative High-Throughput Screening (AID 1296008); details: Five cell lines viability, CellTiter-Glo ATP luminescence, 48-72 h; max response: hits give low values; further: nearly all actives have a fitted effect of over 60% in size; further: potency means the concentration at half of the fitted maximal effect
# Outline: (§1)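 Cytotoxicity was measured as CellTiter-Glo ATP luminescence, read after 10 min at room temperature. Compound treatment of the cells lasted 48 or 72 hr at 37 degrees Celsius in a qHTS format.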
# [10] = tested on: HEK293; assay: as above; details: Five cell lines viability, CellTiter-Glo ATP luminescence, 48-72 h; max response: hits give low values
# Outline: as §1
# [11] = tested on: HaCat; assay: as above; details: Five cell lines viability, CellTiter-Glo ATP luminescence, 48-72 h; max response: hits give low values
# Outline: as §1
# [12] = tested on: NIH3T3; assay: as above; details: Five cell lines viability, CellTiter-Glo ATP luminescence, 48-72 h; max response: hits give low values
# Outline: as §1
# [13] = tested on: C33A; assay: Primary qHTS to identify gynecologic anti-cancer compounds using libraries of approved drugs and bioactive compounds (AID 1345084); details: Gynecologic cancer cell panel viability, ATPlite luminescence, 48 h; series mostly up to 57.5 µM; further: nearly all actives have a fitted effect of over 55% in size; further: potency means the concentration at half of the fitted maximal effect
# Outline: (§2)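 Cells, 1,000 per well, were allowed to settle for 16 h at 37 C before compound addition. Five concentrations were tested for 48 h, and viability was read by ATPlite luminescence after 15 min at room temperature.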
# [14] = tested on: CASKI; assay: as above; details: Gynecologic cancer cell panel viability, ATPlite luminescence, 48 h; series mostly up to 57.5 µM
# Outline: as §2
# [15] = tested on: Es-2; assay: as above; details: Gynecologic cancer cell panel viability, ATPlite luminescence, 48 h; series mostly up to 57.5 µM
# Outline: as §2
# [16] = tested on: Hek293T; assay: as above; details: Gynecologic cancer cell panel viability, ATPlite luminescence, 48 h, control line for the selectivity index; series mostly up to 57.5 µM
# Outline: as §2
# [17] = tested on: OV90; assay: as above; details: Gynecologic cancer cell panel viability, ATPlite luminescence, 48 h; series mostly up to 57.5 µM
# Outline: as §2
# [18] = tested on: PA-1; assay: as above; details: Gynecologic cancer cell panel viability, ATPlite luminescence, 48 h; series mostly up to 57.5 µM
# Outline: as §2
# [19] = tested on: Tov-21-G; assay: as above; details: Gynecologic cancer cell panel viability, ATPlite luminescence, 48 h; series mostly up to 57.5 µM
# Outline: as §2
# [20] = tested on: Tov112D; assay: as above; details: Gynecologic cancer cell panel viability, ATPlite luminescence, 48 h; series mostly up to 57.5 µM
# Outline: as §2
# Chain of Phospholipid hydroperoxide glutathione peroxidase GPX4 (Homo sapiens) (P36969 whole entry, looked up): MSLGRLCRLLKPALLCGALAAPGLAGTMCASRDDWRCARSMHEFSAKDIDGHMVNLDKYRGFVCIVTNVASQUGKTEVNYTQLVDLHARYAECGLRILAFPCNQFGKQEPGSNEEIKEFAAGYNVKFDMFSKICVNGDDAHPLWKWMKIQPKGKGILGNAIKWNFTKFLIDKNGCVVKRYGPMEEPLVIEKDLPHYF
# Chain of Glutathione peroxidase 1 (Homo sapiens) (P07203 whole entry, looked up): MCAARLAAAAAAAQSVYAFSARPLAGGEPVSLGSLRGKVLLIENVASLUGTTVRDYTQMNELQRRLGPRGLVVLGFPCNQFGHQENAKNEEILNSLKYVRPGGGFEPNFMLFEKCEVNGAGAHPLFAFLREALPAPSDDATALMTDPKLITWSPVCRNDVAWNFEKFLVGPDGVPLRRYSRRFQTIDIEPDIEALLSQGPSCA
structure (smiles),measurement,setting,value
Cc1c(N2C(=O)[C@@H]3[C@H](O)CCN3C2=O)ccc(C#N)c1Cl,Potency,[1],inactive
same,Potency,[2],inactive
same,Potency,[3],inactive
same,Potency,[4],inactive
same,Potency,[5],inactive
same,outcome,[6],inactive
same,Potency,[7],inactive
same,Potency,[8],inactive
same,max response,[9],-13.8%
same,max response,[10],-6.16%
same,outcome,[11],inactive
same,max response,[12],-8.96%
same,Potency,[13],inactive
same,Potency,[14],inactive
same,Potency,[15],inactive
same,Potency,[16],inactive
same,Potency,[17],inactive
same,Potency,[18],inactive
same,Potency,[19],inactive
same,Potency,[20],inactive
Cc1sc2c(c1C)C(c1ccc(Cl)cc1)=N[C@@H](CC(N)=O)c1nnc(C)n1-2,Potency,[1],inactive
same,Potency,[2],64.9 nM (active) and 132 nM (active)
same,Potency,[3],51.5 nM (active) and 148 nM (active)
same,Potency,[4],inactive
same,Potency,[5],inactive
same,outcome,[6],inactive
same,Potency,[7],inactive
same,Potency,[8],inactive
same,Potency,[9],0.366 µM (active)
same,Potency,[10],0.259 µM (active)
same,max response,[11],-29.9%
same,Potency,[13],inactive
same,Potency,[14],inactive
CC(=O)O[C@H]1CC[C@@]2(CI)C(=CC[C@@H]3[C@@H]2CC[C@]2(C)C(=O)CC[C@@H]32)C1,Potency,[1],inactive
same,Potency,[4],inactive
same,Potency,[5],inactive
same,outcome,[6],inactive
same,Potency,[7],inactive
same,Potency,[8],inactive
same,outcome,[9],inactive
same,max response,[10],-18.2%
same,outcome,[11],inactive
same,max response,[12],0.959%
same,Potency,[13],inactive
same,Potency,[14],inactive
same,Potency,[15],inactive
same,Potency,[16],inactive
same,Potency,[17],inactive
same,Potency,[18],inactive
same,Potency,[19],inactive
same,Potency,[20],inactive
C[C@]12CC[C@H](O[C@@H]3O[C@H](CO)[C@@H](O)[C@H](O)[C@H]3O[C@@H]3O[C@H](CO)[C@@H](O)[C@H](O)[C@H]3O)CC1=CC[C@@H]1[C@@H]2CC[C@]2(C)[C@@H](C3=CC(=O)OC3)CC[C@]12O,Potency,[1],inactive
same,Potency,[2],2.16 µM (active)
same,Potency,[3],4.3 µM (active)
same,Potency,[4],inactive
same,Potency,[5],inactive
same,outcome,[6],inactive [at 25.7 µM]
same,Potency,[7],inactive
same,Potency,[8],inactive
same,Potency,[9],3.85 µM (active)
same,Potency,[10],6.11 µM (active)
same,max response,[11],-17%
same,max response,[12],1.49%
same,Potency,[14],inactive
same,Potency,[17],inactive
same,Potency,[19],6.31 µM (active)
CC1=CC2OC3[C@H](O)C[C@@](C)([C@]34CO4)[C@@]2(CO)[C@H](O)C1=O (stereo partly specified),Potency,[1],inactive
same,Potency,[2],1.63 µM (active)
same,Potency,[3],1.83 µM (active)
same,Potency,[4],inactive
same,Potency,[5],inactive
same,outcome,[6],inactive
same,Potency,[7],inactive
same,Potency,[8],inactive
same,Potency,[9],3.26 µM (active)
same,Potency,[10],1.64 µM (active)
same,Potency,[11],14.6 µM (active)
same,Potency,[12],1.3 µM (active)
same,Potency,[15],10 µM (active)
same,Potency,[19],14.1 µM (active)
C[C@H]1CCC/C=C/C2C[C@H](O)C[C@H]2[C@H](O)/C=C/C(=O)O1 (stereo partly specified),Potency,[1],inactive
same,Potency,[2],163 nM (active) and 332 nM (active)
same,Potency,[3],163 nM (active) and 417 nM (active)
same,Potency,[4],inactive
same,Potency,[5],inactive
same,outcome,[6],inactive
same,Potency,[7],inactive
same,Potency,[8],inactive
same,Potency,[9],0.0517 µM (active)
same,Potency,[10],0.58 µM (active)
same,Potency,[11],0.184 µM (active)
same,Potency,[12],5.17 µM (active)
same,Potency,[13],0.631 µM (active)
same,Potency,[14],1 µM (active)
same,Potency,[15],0.316 µM (active)
same,Potency,[16],0.891 µM (active)
same,Potency,[17],0.316 µM (active)
same,Potency,[18],0.316 µM (active)
same,Potency,[19],1 µM (active)
same,Potency,[20],0.891 µM (active)
CCC1NC(=O)C2C(Cl)C(Cl)CN2C(=O)C(CC)NC(=O)CC(c2ccccc2)NC(=O)C(CO)NC1=O (stereo unspecified),Potency,[4],inactive
same,Potency,[5],inactive
same,outcome,[6],inactive
same,Potency,[7],2.32 µM (active)
same,Potency,[8],inactive
same,max response,[9],2.35%
same,max response,[10],-1.56%
same,outcome,[11],inactive
same,outcome,[12],inactive
same,Potency,[13],inactive
same,Potency,[14],inactive
same,Potency,[15],inactive
same,Potency,[16],inactive
same,Potency,[17],inactive
same,Potency,[18],inactive
same,Potency,[20],inactive
NC(=O)c1ncn2c1CN=C(c1ccccc1Br)c1cc(F)ccc1-2,Potency,[1],inactive
same,Potency,[2],inactive
same,Potency,[3],inactive
same,Potency,[4],inactive
same,Potency,[5],inactive
same,outcome,[6],inactive
same,Potency,[7],inactive
same,Potency,[8],inactive
same,max response,[9],-2.22%
same,max response,[10],0.36%
same,max response,[11],-12.6%
same,max response,[12],1.84%
same,Potency,[13],inactive
same,Potency,[14],inactive
same,Potency,[15],inactive
same,Potency,[16],inactive
same,Potency,[17],inactive
same,Potency,[18],inactive
same,Potency,[19],inactive
same,Potency,[20],inactive
CC1(C)C(=O)N(c2ccc(C#N)c(C(F)(F)F)c2)C(=O)N1CCCCO,Potency,[1],inactive
same,Potency,[2],inactive
same,Potency,[3],inactive
same,Potency,[4],inactive
same,Potency,[5],inactive
same,outcome,[6],inactive
same,Potency,[7],inactive
same,Potency,[8],inactive
same,max response,[9],-11%
same,max response,[10],-15.9%
same,max response,[11],-18.8%
same,max response,[12],-6.14%
same,Potency,[13],inactive
same,Potency,[14],inactive
same,Potency,[15],inactive
same,Potency,[16],inactive
same,Potency,[17],inactive
same,Potency,[18],inactive
same,Potency,[19],inactive
same,Potency,[20],inactive
